Measured values: the supplement of paper PMC8285479
Counter-ions that a name gives are not always drawn. ± gives the standard deviation of the averaged measurements. Over roughly 1,900 compounds, “normalised cell viability (NPI; 0 = phenylarsine oxide control, 1 = DMSO control)” has its median near 1; the lowest 2% begin near 0.039. Many of the other results were omitted from the sample, so the lowest values are more common in it than they were.

Tested on: NCI-H1944
Assay: normalised cell viability (NPI; 0 = phenylarsine oxide control, 1 = DMSO control) (fraction of DMSO control); NCI-H1944 is a non-small cell lung cancer line; higher = more viable cells (less compound toxicity)
Details: 6 days
[1] = glucocorticoid arm: hydrocortisone 2.75 uM co-treatment, compound 1 µM
[2] = glucocorticoid arm: hydrocortisone 2.75 uM co-treatment, compound 5 µM
[3] = glucocorticoid arm: hydrocortisone 2.75 uM pre-treated 2 days and continued, compound 1 µM
[4] = glucocorticoid arm: hydrocortisone 2.75 uM pre-treated 2 days and continued, compound 5 µM
[5] = glucocorticoid arm: vehicle, compound 1 µM
[6] = glucocorticoid arm: vehicle, compound 5 µM
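Also: CTB read-out in 384-well plates, triplicate wells, NPI normalised per plate against 1 µM phenylarsine oxide (0) and 0.1% DMSO (1) controls.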

| Structure (SMILES) | normalised cell viability [1] | normalised cell viability [2] | normalised cell viability [3] | normalised cell viability [4] | normalised cell viability [5] | normalised cell viability [6] |
| --- | --- | --- | --- | --- | --- | --- |
| CN1CCN(C2Cc3ccccc3Sc3ccc(Cl)cc32)CC1 (racemic) [(±)-Octoclothepin maleate] | 1.01 ± 0.011 | 0.9477 ± 0.0045 | 1.01 ± 0.015 | 1.05 ± 0.087 | 1 ± 0.0095 | 1 ± 0.011 |
| [N-]=[N+]=Nc1ccc(C(=O)CSC[C@H](NC(=O)CC[C@H](N)C(=O)O)C(=O)NCC(=O)O)cc1 [S-(p-Azidophenacyl)glutathione] | 1.017 ± 0.0058 | 0.814 ± 0.0099 | 0.9947 ± 0.0067 | 1 ± 0.021 | 0.988 ± 0.014 | 0.517 ± 0.38 |
| COCC[n+]1c2c(n(Cc3cnccn3)c1C)C(=O)c1ccccc1C2=O | 0.00685 ± 0.0014 | 0.00188 ± 0.0012 | 0.00552 ± 0.0012 | 0.0024 ± 0.00039 | 0.00736 ± 0.00083 | 0.00199 ± 0.00048 |
| OC[C@H]1O[C@@H](n2cnc3c(Nc4ccccc4)ncnc32)[C@H](O)[C@@H]1O [N6-Phenyladenosine] | 1 ± 0.014 | 1.01 ± 0.011 | 1.02 ± 0.022 | 1.013 ± 0.0058 | 1.01 ± 0.01 | 1.002 ± 0.0076 |
| COc1[nH]c2ccc(F)cc2c1C(=O)OCC1CCN(CCNS(C)(=O)=O)CC1.NS(=O)(=O)O | 1.023 ± 0.0058 | 0.955 ± 0.011 | 1.017 ± 0.0058 | 0.989 ± 0.021 | 0.9993 ± 0.0011 | 1.007 ± 0.0058 |
| CN(C)Cc1ccc(S(=O)(=O)n2ccc(/C=C/C(=O)NO)c2)cc1 [Resminostat] | 0.941 ± 0.011 | 0.92 ± 0.018 | 0.961 ± 0.011 | 1.023 ± 0.0058 | 1.001 ± 0.0081 | 0.214 ± 0.026 |
| N[C@@H](Cc1c[nH]c2ccccc12)C(=O)O [L-Tryptophan] | 1.01 | 1.027 ± 0.0058 | 1.03 ± 0.032 | 1.033 ± 0.0058 | 0.999 ± 0.001 | 1.003 ± 0.0058 |
| O=C(/C=C/c1ccc(CN(CCO)CCc2c[nH]c3ccccc23)cc1)NO [LAQ824 (Dacinostat)] | 0.00706 ± 0.0016 | -0.000483 ± 0.0039 | 0.0151 ± 0.00085 | 0.00158 ± 0.00078 | 0.0063 ± 0.00096 | -0.000399 ± 0.00047 |
| Ic1ccc(N2CCN(Cc3c[nH]c4ncccc34)CC2)cc1 [L-750,667 trihydrochloride] | 0.969 ± 0.003 | 0.883 ± 0.014 | 0.99 ± 0.0044 | 0.999 ± 0.087 | 0.988 ± 0.011 | 0.998 ± 0.019 |
| CC1CCN=C(N)S1 (racemic) [(±)-AMT hydrochloride] | 0.982 ± 0.015 | 0.968 ± 0.015 | 0.9923 ± 0.0067 | 0.975 ± 0.0071 | 0.9907 ± 0.0095 | 0.9677 ± 0.0046 |
| OCc1ccc(-c2ccc(-c3ccc(CO)s3)o2)s1 | 0.979 ± 0.0061 | 0.0751 ± 0.0071 | 1.017 ± 0.0058 | 0.358 ± 0.022 | 0.621 ± 0.045 | 0.0128 ± 0.0026 |
| CCc1ccc(/C=C2/SC(=S)NC2=O)cc1 | 1.01 ± 0.017 | 1.06 ± 0.011 | 1.04 | 1.04 ± 0.021 | 1.007 ± 0.0058 | 1.013 ± 0.0058 |
| COC(=O)C(N)Cc1ccc(Cl)cc1 (racemic) [DL-p-Chlorophenylalanine methyl ester hydrochloride] | 1.02 ± 0.01 | 1.02 ± 0.015 | 1.017 ± 0.0058 | 1.02 ± 0.014 | 1.006 ± 0.0069 | 1.017 ± 0.0058 |
| NC[C@@H]1O[C@H](C23CC4CC(CC(C4)C2)C3)Cc2c1ccc(O)c2O | 1.01 ± 0.012 | 0.0562 ± 0.02 | 1.01 ± 0.011 | 0.996 ± 0.077 | 1.01 ± 0.011 | 0.0119 ± 0.0027 |
| CCCCCCCCCCCCCCCC(=O)OC(CC(=O)O)C[N+](C)(C)C (racemic) [Palmitoyl-DL-Carnitine chloride] | 1.02 ± 0.011 | 0.975 ± 0.014 | 1.013 ± 0.0058 | 0.863 ± 0.28 | 1.007 ± 0.0058 | 1.02 ± 0.02 |
| CC(/C=C/C(=O)NO)=C\[C@@H](C)C(=O)c1ccc(N(C)C)cc1 [Trichostatin A] | 2.17e-05 ± 0.00056 | 0.000584 ± 0.0001 | 0.00474 ± 0.0016 | 0.00101 ± 0.0013 | -0.000312 ± 0.00084 | 0.000187 ± 0.00072 |
| CC(C=CC(=O)NO)=CC(C)C(=O)c1ccc(N(C)C)cc1 (centres undefined) [Trichostatin A (TSA)] | 0.0292 ± 0.0042 | -0.000733 ± 0.0048 | 0.937 ± 0.098 | 0.00269 ± 0.00055 | 0.00709 ± 0.0011 | 8.2e-05 ± 0.00089 |
| Cc1ccc(C(=O)c2cc(/C=C/C(=O)NO)n(C)c2)cc1 | 1 ± 0.022 | 1.02 ± 0.02 | 1 ± 0.021 | 1.02 ± 0.017 | 0.9928 ± 0.0048 | 0.995 ± 0.022 |
| CN1CCC[C@@H]1c1cccnc1.Cc1ccc(C(=O)O[C@H](C(=O)O)[C@@H](OC(=O)c2ccc(C)cc2)C(=O)O)cc1 [(+)-Nicotine (+)-di-p-toluoyl tartrate] | 1.03 ± 0.015 | 1.02 ± 0.016 | 1.03 ± 0.01 | 1.03 ± 0.021 | 1.027 ± 0.0058 | 1.03 ± 0.015 |
| CC1CN(S(=O)(=O)c2cccc3cnccc23)CCN1 (centres undefined) | 0.9777 ± 0.0078 | 0.966 ± 0.025 | 0.9933 ± 0.0051 | 1.01 ± 0.091 | 0.9757 ± 0.0074 | 0.9753 ± 0.0076 |
| Oc1cc2c(c(Cl)c1O)CCNCC2c1ccccc1 (racemic) [(±)-6-Chloro-PB hydrobromide] | 1.007 ± 0.0058 | 1.04 ± 0.023 | 1.03 ± 0.015 | 1.05 ± 0.01 | 1.02 ± 0.01 | 1.02 |
| O=C(c1ccc2c(c1)OCCO2)N1CCCCC1 | 1.005 ± 0.0092 | 1 ± 0.017 | 1.01 | 1 ± 0.017 | 0.9913 ± 0.0096 | 0.9947 ± 0.0021 |
| O=C1O/C(=C/Br)CCC1c1cccc2ccccc12 (centres undefined) [Bromoenol lactone] | 1.02 | 1.02 ± 0.026 | 1.01 ± 0.01 | 1.02 | 0.998 ± 0.013 | 1.01 |
| CCOC(=O)C1=CN(Cc2ccccc2)C=C(C(=O)OCC)C1c1ccccc1 | 0.995 ± 0.018 | 1.01 ± 0.026 | 1 ± 0.019 | 1.01 ± 0.021 | 0.993 ± 0.0059 | 1.003 ± 0.01 |
| O=C(O)c1cc(O)c2ccc(Cl)cc2n1 [7-Chlorokynurenic acid] | 1.002 ± 0.0069 | 0.974 ± 0.0072 | 1.01 ± 0.015 | 0.9873 ± 0.0046 | 1.01 ± 0.01 | 0.997 ± 0.0036 |
| N=C(N)NCCCCN [Agmatine sulfate] | 1.017 ± 0.0058 | 1 ± 0.025 | 1.003 ± 0.0058 | 1 ± 0.025 | 0.986 ± 0.012 | 0.997 ± 0.011 |
| CC(C)C[C@H](NC(=O)[C@H](Cc1ccccc1)NC(=O)c1cnccn1)B(O)O [Bortezomib (Velcade)] | 0.352 ± 0.024 | 0.0578 ± 0.0037 | 0.677 ± 0.016 | 0.351 ± 0.042 | 0.00826 ± 0.0011 | 0.000986 ± 0.0007 |
| CC(C)C[C@H](NC(=O)[C@@H](O)[C@H](N)Cc1ccccc1)C(=O)O [Bestatin hydrochloride] | 0.996 ± 0.0046 | 1.02 ± 0.011 | 0.989 ± 0.01 | 1.02 ± 0.033 | 0.979 ± 0.012 | 0.9903 ± 0.0015 |
| CC(C)C[C@H](NC(=O)[C@H](O)[C@H](N)Cc1ccccc1)C(=O)O [Epibestatin hydrochloride] | 1.003 ± 0.0064 | 0.9953 ± 0.004 | 0.9977 ± 0.004 | 0.9947 ± 0.005 | 0.9957 ± 0.0067 | 1.007 ± 0.0058 |
